Results as given in publication PMC4336329 (PLoS ONE, 2015).
In all, about 310,000 compounds went through this assay and about 14,000 (4.5%) showed an effect of 50% or more. The effect is printed as a negative number. The full list was thinned out, with strong results kept by preference.

Target: human ether-à-go-go-related gene (hERG) potassium channel (human, UniProt Q12809)
Experiment: primary screen, population patch clamp on CHO cells stably expressing hERG; higher = less effect of the substance
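Further: peak tail current of the secondary pulse compared with the same well before compound.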

Chain of human ether-à-go-go-related gene (hERG) potassium channel (Q12809 whole entry, looked up): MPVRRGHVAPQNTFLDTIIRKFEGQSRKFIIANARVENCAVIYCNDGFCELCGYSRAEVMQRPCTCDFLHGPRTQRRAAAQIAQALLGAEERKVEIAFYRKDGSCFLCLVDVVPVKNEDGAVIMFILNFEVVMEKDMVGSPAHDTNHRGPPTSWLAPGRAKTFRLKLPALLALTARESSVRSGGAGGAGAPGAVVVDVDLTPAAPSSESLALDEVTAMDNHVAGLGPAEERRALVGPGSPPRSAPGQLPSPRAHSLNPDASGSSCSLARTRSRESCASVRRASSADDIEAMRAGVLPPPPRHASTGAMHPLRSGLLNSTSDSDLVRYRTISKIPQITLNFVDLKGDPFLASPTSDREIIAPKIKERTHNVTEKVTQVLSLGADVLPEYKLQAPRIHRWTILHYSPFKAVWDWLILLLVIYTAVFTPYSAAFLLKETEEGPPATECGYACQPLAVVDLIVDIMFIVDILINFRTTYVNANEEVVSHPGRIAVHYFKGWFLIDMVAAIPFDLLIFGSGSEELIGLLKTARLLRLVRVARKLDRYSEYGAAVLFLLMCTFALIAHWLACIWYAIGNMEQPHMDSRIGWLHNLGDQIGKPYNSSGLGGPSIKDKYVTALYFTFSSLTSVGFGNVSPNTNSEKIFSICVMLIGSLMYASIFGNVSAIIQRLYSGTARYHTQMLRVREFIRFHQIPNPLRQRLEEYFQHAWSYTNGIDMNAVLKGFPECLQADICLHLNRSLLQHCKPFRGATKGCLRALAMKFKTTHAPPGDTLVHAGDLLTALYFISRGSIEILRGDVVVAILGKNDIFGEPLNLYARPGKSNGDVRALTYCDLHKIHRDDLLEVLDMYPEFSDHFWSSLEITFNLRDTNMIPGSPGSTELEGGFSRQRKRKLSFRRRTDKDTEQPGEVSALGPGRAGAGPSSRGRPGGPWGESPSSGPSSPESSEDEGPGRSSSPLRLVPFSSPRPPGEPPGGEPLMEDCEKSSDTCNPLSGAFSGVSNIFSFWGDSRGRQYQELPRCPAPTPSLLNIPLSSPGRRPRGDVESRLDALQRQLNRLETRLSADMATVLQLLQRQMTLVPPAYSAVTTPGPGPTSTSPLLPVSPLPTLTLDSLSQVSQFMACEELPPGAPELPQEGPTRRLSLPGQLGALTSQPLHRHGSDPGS

In order of rising “hERG current change (%, negative = inhibition) at 10uM” value:
1. CN(C)CCCNC(=O)/C(=C\c1ccc(-c2cccc([N+](=O)[O-])c2)o1)NC(=O)c1ccccc1  -81.2%
2. COCCC(=O)N1CCCC(C(=O)c2ccc(Oc3ccccc3)cc2)C1 (stereo not drawn)  -79.3%
3. CN(C)CCNC(=O)/C(=C/c1ccc(-c2cccc([N+](=O)[O-])c2)o1)NC(=O)c1ccccc1  -75.4%
4. COc1ccc(C(=O)C2CCCN(Cc3cn[nH]c3-c3ccccc3)C2)cc1OC (stereo not drawn)  -74%
5. CCN(C(=O)COC(=O)c1ccccc1NC(=O)c1ccco1)C1CCS(=O)(=O)C1 (stereo not drawn)  -72.1%
6. Cn1ccnc1C(=O)C1CCCN(Cc2cn[nH]c2-c2ccc(-c3ccccc3)cc2)C1 (stereo not drawn)  -67.9%
7. COc1ccc(C(=O)C2CCCN(Cc3cn[nH]c3-c3ccc(F)cc3)C2)cc1OC (stereo not drawn)  -66.5%
8. C[C@H](NS(=O)(=O)c1ccc(Cl)c(Cl)c1)C(=O)OCc1cc(=O)n2cc(Br)ccc2n1  -63.4%
9. O=[N+]([O-])c1ccc(C[n+]2cccc3ccc4cccnc4c32)cc1.[Br-]  -62.6%
10. CN(C(=O)COC(=O)c1ccccc1NC(=O)c1ccco1)C1CCS(=O)(=O)C1 (stereo not drawn)  -62.3%
11. C=CCn1c(=O)n2ncnc2c2c3c(sc21)CCCC3  -59.3%
12. CC1(C(=O)OCc2cc(=O)n3cc(Br)ccc3n2)CC1(Cl)Cl (stereo not drawn)  -54.3%
13. CCN1CCN(CC(=O)N2CCCC(C(=O)c3ccc(Oc4ccccc4)cc3)C2)CC1 (stereo not drawn)  -52.7%
14. N#Cc1c(N)sc2c1CCN(CCc1ccccc1)C2  -50.5%
15. CN(C)C(=O)/C(=C\c1ccc(-c2cccc([N+](=O)[O-])c2)o1)NC(=O)c1ccccc1  -47.9%
16. Cc1cc(C)c(C)c(S(=O)(=O)N[C@@H](C)C(=O)OCc2cc(=O)n3cc(Br)ccc3n2)c1C  -47%
17. CCOC(=O)c1[nH]ncc1CN1CCCC(C(=O)c2cccc3ccccc23)C1 (stereo not drawn)  -45.8%
18. COc1cccc(C2=NNC(=NCc3ccccc3)SC2)c1  -42.6%
19. CN(C(=O)COC(=O)c1ccccc1Nc1ccccc1)C1CCS(=O)(=O)C1 (stereo not drawn)  -41.4%
20. O=[N+]([O-])c1ccc(C[n+]2cccc3c4ccccc4ccc32)cc1.[Br-]  -40.5%
21. O=c1n(Cc2ccc(Cl)cc2)c2sc3c(c2c2ncnn12)CCCC3  -39.1%
22. COCC(=O)N1CCCC(C(=O)c2ccc(Oc3ccccc3)cc2)C1 (stereo not drawn)  -34.1%
23. O=C(NCCCO)/C(=C/c1ccc(-c2cccc([N+](=O)[O-])c2)o1)NC(=O)c1ccccc1  -31.5%
24. Cn1cc(CN2CCCC(C(=O)c3nccn3C)C2)c(-c2cccc(Cl)c2)n1 (stereo not drawn)  -31.1%
25. COc1ccc(C(=O)C2CCCN(Cc3ccc(F)cc3F)C2)cc1F (stereo not drawn)  -29.8%
26. O=C(CNS(=O)(=O)c1ccc(Br)cc1)OCc1cc(=O)n2cc(Br)ccc2n1  -26%
27. CC(=O)NCC(=O)N1CCCC(C(=O)c2ccc(Oc3ccccc3)cc2)C1 (stereo not drawn)  -23.2%
28. CN(C)C(=O)/C(=C/c1ccc(-c2cccc([N+](=O)[O-])c2)o1)NC(=O)c1ccccc1  -21.3%
29. O=C(Cn1c(=O)n2ncnc2c2c3c(sc21)CCCC3)c1ccccc1  -20.1%
30. COc1ccc(C)cc1-n1c(SCC(=O)NC2CC2)nc2ccccc2c1=O  -17.4%
31. CC1CC1C(=O)OCc1cc(=O)n2cc(Br)ccc2n1 (stereo not drawn)  -16.2%
32. CCCCCn1c(=O)[nH]c2cc(C(=O)NCCN3CCCCC3C)ccc2c1=O (stereo not drawn)  -15.9%
33. Cc1cccc(Oc2ccc(N)cc2)c1  -12%
34. CCOc1ccc(-n2c(=O)[nH]cc(C(=O)N3CCCc4ccccc43)c2=O)cc1  -9.75%
35. COc1ccc(C(=O)Nc2ccc(-c3cn4ccsc4n3)cc2)cc1S(=O)(=O)N1CCOCC1  -9.6%
36. O=CNC1CCCc2c1[nH]c1ccc(Cl)cc21 (stereo not drawn)  -9.15%
37. CCn1nc(C)cc1C(=O)N1CCCC(C(=O)c2ccc(Oc3ccccc3)cc2)C1 (stereo not drawn)  -9.04%
38. CCN(CC)S(=O)(=O)c1cccc(C(=O)NCC(=O)OCC(=O)NCc2ccccc2)c1  -7.41%
39. COCc1[nH]nc2c1C(c1cccc(OC)c1)C(C#N)=C(N)O2 (stereo not drawn)  -7.26%
40. Cc1ccc(-c2cnc(NC(=O)CCC(=O)N3CCCCC3)n2C)cc1  -6.45%
41. CCOc1ccc(CC(=O)OCc2cc(=O)n3cc(Br)ccc3n2)cc1  -6.01%
42. CCN(C(=O)COC(=O)c1ccccc1NCCO)C1CCS(=O)(=O)C1 (stereo not drawn)  -5.97%
43. N#Cc1c(N)sc(=S)c2c1CCN(Cc1ccccc1)C2  -5.46%
44. CC(=O)N1CCCC(C(=O)c2ccc(Oc3ccccc3)cc2)C1 (stereo not drawn)  -5.43%
45. CC(=O)c1cnc2cc(-c3ccc(C)cc3)nn2c1C  -4.26%
46. COc1ccc(C(=O)C2CCCN(C(=O)c3ccc(F)cc3)C2)cc1OC (stereo not drawn)  -3.95%
47. COc1ccccc1-c1cc(C(=O)N/N=C\c2cnn(C)c2C)c2ccccc2n1  -3.85%
48. C=CCNC(=O)/C(=C/c1cn(-c2ccccc2)nc1-c1cccc([N+](=O)[O-])c1)NC(=O)c1ccccc1  -3.58%
49. CC1CCCC(C)N1S(=O)(=O)c1ccc(NC(=O)c2ccccc2C(=O)N2CCOCC2)cc1 (stereo not drawn)  -3.57%
50. O=[N+]([O-])c1ccc(C[n+]2cccc3ccccc32)cc1.[Cl-]  -3.07%
51. COc1cc(/C=C/c2ccc(O)cc2)cc(OC)c1  -2.2%
52. O=C(COC(=O)c1ccccc1NC(=O)c1ccco1)NC1CCS(=O)(=O)C1 (stereo not drawn)  -2.03%
53. Cc1ccc2nc(-c3ccc(NC(=O)CCS(=O)(=O)c4ccccc4)cc3)sc2c1  2.03%
54. Nn1c(SCC(=O)N2CCCc3ccccc32)nnc1-c1ccccc1  2.21%
55. CCN(C(=O)COC(=O)c1ccccc1Nc1cccc(C)c1C)C1CCS(=O)(=O)C1 (stereo not drawn)  2.59%
56. Cc1cccc(N2CCN(C(=O)Cn3cccc3)CC2)c1C  2.77%
57. CN(C)c1ccc(C2N(C(=O)N3CCOCC3)CCN2S(=O)(=O)c2ccccc2)cc1 (stereo not drawn)  3.98%
58. OC1(C(F)(F)F)CC(c2ccc3ccccc3c2)=NO1 (stereo not drawn)  4.45%
59. COc1ccc(/C=N/NC(=O)CCCC(=O)NC2CCCCC2)cc1  5.06%
60. CCN1CCc2c(sc(N)c2C#N)C1  5.55%
61. C/C(=C\[C@@H](NP(=O)(c1ccccc1)c1ccccc1)c1ccccc1)CO[Si](c1ccccc1)(c1ccccc1)C(C)(C)C  5.58%
62. CCN1C(=O)c2ccc(C(=O)Nc3ncc(C)s3)cc2C1=O  6.29%
63. CCOc1ccc(NC(=O)C2CCC(C)(C(=O)O)C2(C)C)cc1 (stereo not drawn)  6.49%
64. NC(=O)[C@@H]1CCCN1Cc1nc(Cc2ccccc2F)no1  7.29%
65. COc1cccc(OC(=O)N2CCOCC2)c1  8.3%
66. CC(C)CCOP(N)(=O)Oc1ccccc1 (stereo not drawn)  9.05%
67. CCC(C)(C)NC(=O)C(c1cccc(OC)c1OC)N(CCC(C)C)C(=O)CCC(=O)Nc1cc(C)on1 (stereo not drawn)  11.6%
68. Cc1n[nH]c(C)c1CCN.Cl  12.9%
69. CC(=O)Nc1ccc(S(=O)(=O)N2CCN(c3nnnn3-c3ccccc3)CC2)cc1  13.1%
70. CCOc1ccccc1C1CC(=O)Nc2cc(OC)c(OC)cc21 (stereo not drawn)  13.2%
71. Cc1occc1C(=O)NNC1=CC(=O)CC(C)(C)C1  13.3%
72. O=C(CCCN1C(=O)c2ccccc2C1=O)Nc1cccc(S(=O)(=O)NC2=NCCC2)c1  13.5%
73. COc1ccc(NS(=O)(=O)c2cc(NC(=O)c3ccc(=O)[nH]c3)ccc2C)cc1  15.1%
74. O=C1C2C3C=CC(C3)C2C(=O)N1c1ccc(-c2nc3ccccc3o2)cc1 (stereo not drawn)  15.6%
75. COc1ccc(N2CCN(C(C)C(=O)N3CC(C)OC(C)C3)CC2)cc1.O=C(O)C(=O)O (stereo not drawn)  18%
76. Nc1nc(SCc2nc3scc(-c4cccs4)c3c(=O)[nH]2)n[nH]1  18.9%
77. CCn1cnc2sc(C(=O)Oc3cccc(C)c3)c(C)c2c1=O  19.9%
78. CN(C)S(=O)(=O)c1ccc2c(c1)Cc1cc(S(=O)(=O)N(C)C)ccc1-2  20.1%
79. CC1CCN(CCCNC(=O)CCNC(=O)Cn2cnc3ccccc3c2=O)CC1  20.5%
80. CC1CN(c2nc3ccccn3c(=O)c2/C=C(\C#N)C(N)=O)CC(C)O1 (stereo not drawn)  21.1%
81. O=C(O)CCSc1nnc(COc2ccc([N+](=O)[O-])cc2)n1-c1ccccc1  22.8%
82. CCOC(=O)c1ccc(NC(=S)NNC(=O)C2(C)CC2(Cl)Cl)cc1 (stereo not drawn)  28.4%
83. CC1(C)Cc2nc3sc(C(=O)O)c(N)c3cc2CS1  29.4%
84. Cc1nn(C)c(Oc2ccccc2)c1CCNC(=O)CCl  35.6%
